TDP1 cell CPT = DT40-hTDP1 cell growth loss with CPT; chicken DT40 Tdp1-/-;hTDP1 cells + 20 nM CPT, ATP luminescence, 48 h; Potency, µM (series often up to 46.2 µM), for the others: at the top dose activity change, negative = growth inhibition, hits mostly inhibitors; 420,000 tested, 12% active; AID 686979; further: potency means the concentration at half of the fitted maximal effect; on the % scale 0 is the no-effect control and ±100 the full control effect; nearly all actives have a fitted effect of over 55% in size
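Chicken DT40 Tdp1-/- cells complemented with human TDP1, 400 cells/well, exposed to compounds plus 20 nM camptothecin for at least 48 h at 37 C; viability read as ATP content by CellTiter-Glo luminescence.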
TDP1 inh = TDP1 (human) enzyme inhibition; Q9NUW8; recombinant TDP1, AlphaScreen DNA substrate cleavage; Potency, µM (doses to about 130 µM), for inactives: top-dose activity change, negative = inhibition, usual class: inhibitors; 350,000 tested, 0.28% active; AID 485290; further: potency means the concentration at half of the fitted maximal effect; on the % scale 0 is the no-effect control and ±100 the full control effect; nearly all actives have a fitted effect of over 40% in size
Target sequence (Q9NUW8 whole entry, looked up): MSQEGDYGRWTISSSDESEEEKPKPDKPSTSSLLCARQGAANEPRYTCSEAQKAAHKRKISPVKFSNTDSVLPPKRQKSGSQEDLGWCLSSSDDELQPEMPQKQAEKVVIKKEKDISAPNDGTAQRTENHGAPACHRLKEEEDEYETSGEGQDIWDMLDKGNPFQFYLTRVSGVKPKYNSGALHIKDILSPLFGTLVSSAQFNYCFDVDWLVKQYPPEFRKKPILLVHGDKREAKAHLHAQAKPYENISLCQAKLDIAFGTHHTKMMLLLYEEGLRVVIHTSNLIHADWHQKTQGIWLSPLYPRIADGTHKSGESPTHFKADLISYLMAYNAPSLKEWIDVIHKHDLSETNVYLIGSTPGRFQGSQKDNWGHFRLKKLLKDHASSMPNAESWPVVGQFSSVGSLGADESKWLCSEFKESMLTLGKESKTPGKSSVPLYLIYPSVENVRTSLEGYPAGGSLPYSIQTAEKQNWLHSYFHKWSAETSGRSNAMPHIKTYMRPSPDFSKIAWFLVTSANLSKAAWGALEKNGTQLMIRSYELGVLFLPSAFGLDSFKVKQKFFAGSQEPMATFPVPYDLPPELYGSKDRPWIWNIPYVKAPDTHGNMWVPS
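Tdp1 1 nM final; 15 min RT w/ cpd; substrate 15 nM, 5 min; beads 10 ug/ml, 10 min; AlphaScreen read. Neg ctrl: no enzyme.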
HepG2 viability = counter-screen for TGF-b inhibitors: cytotoxicity in HepG2 cells; HepG2 CAGA-GFP viability, ATP luminescence, 18 h; Potency, µM (series often up to 46.1 µM), for the others: at the top dose activity change, negative = cytotoxicity, actives largely listed as cytotoxic; 410,000 tested, 0.76% active; AID 588856; further: potency means the concentration at half of the fitted maximal effect
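CellTiter-Glo luminescence gave cytotoxicity after 18 hours at 37 degrees C. The cells were HepG2 CAGA-GFP in 1% FBS DMEM, stimulated with 500 pg/mL TGF-beta after compound addition. %Activity was normalised to no-cell wells (complete cell-killing) and DMSO (no toxicity), and curves were fitted and classified.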
TDP1 cell noCPT = qHTS for Inhibitors of human tyrosyl-DNA phosphodiesterase 1 (TDP1): qHTS in cells in absence of CPT; AID 686978, 2013; DT40 Tdp1-/- hTDP1 cells, no CPT, ATP luminescence, 48 h; Potency, µM (series often up to 46.2 µM), without a hit: at the top dose activity change, negative = growth inhibition, hits mostly inhibitors; 420,000 tested, 15% active; further: potency means the concentration at half of the fitted maximal effect; on the % scale 0 is the no-effect control and ±100 the full control effect; nearly all actives have a fitted effect of over 55% in size
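No-CPT arm: Tdp1-/-;hTDP1 DT40 cells (400/well) plus compounds, incubated ≥48 hr at 37 °C. Readout CellTiter-Glo luminescence.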
IL-1B inflam inh = blocks inflammasome-driven IL-1 beta release; 360,000 tested, 4.7% active; activity change, % at 57.5 µM; THP-1 LPS/ATP IL-1B secretion, AlphaLISA, 16 h; hits give low values; AID 743279; in the data active means activity change below about -50%; inconclusive means mostly about -30% to -49%; further: on the % scale 0 is the no-effect control and ±100 the full control effect
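Secreted IL-1B measured by AlphaLISA bead assay after 16 h compound exposure of THP-1 cells; compounds (final up to 57.5 uM) added 1 h before LPS (250 ng/mL) and ATP (1.25 mM) stimulation; lower signal means less secretion.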
TGFb inhibitor = inhibitors of TGF-b signaling | Potency, µM (top dose mostly 46.1 µM), for inactives: top-dose activity, negative = inhibition, hits mostly inhibitors | AID 588855 | HepG2 CAGA-GFP TGF-b/SMAD3 reporter, GFP fluorescence, 18 h; TGF-beta stimulated, 500 pg/mL final | 410,000 tested, 1.2% active; further: potency means the concentration at half of the fitted maximal effect; on the % scale 0 is the no-effect control and ±100 the full control effect; nearly all actives have a fitted effect of over 65% in size
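Read-out: total well GFP (ex488/em500-530) summed from mean per-cell fluorescence. Cells: HEPG2 CAGA-GFP, 1% FBS DMEM, 18 h at 37 degrees C with 500 pg/mL final TGF-beta. Unstimulated wells served as the full-inhibition control; stimulated DMSO wells = 0%.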
The depositor's hits bear a star; ? = inconclusive; / = not tested or not shown; [ ] = remark or other dose. Sampled rows, rich in hits. Any-hit rate of the full collection: about 18%. Unless noted, the call rests on the fitted dose curve; in most records, active means well fitted curve in the direction sought with a large enough effect; inconclusive means small, poorly fitted or top-dose-only effect, or another doubt; inactive means no such curve, though single readings can be large; an effect the other way counts as inactive or inconclusive.

SMILES | TDP1 cell CPT | TDP1 inh | HepG2 viability | TDP1 cell noCPT | IL-1B inflam inh | TGFb inhibitor
N#Cc1ccsc1NC(=O)C1CCCN1S(=O)(=O)c1cccs1 (stereo not drawn) | -5% | 4% | 4% | -15% | 23 | 8%
Cc1ncsc1CCOC(=O)c1ccc(Cl)cc1 | -16% | -3% | -17% | -27% | -6 | -3%
O=c1cc(CCl)[nH]c2nc3ccccc3n12 | -8% | 5% | -58% | -3% | -56* | ?
COC(=O)COc1ccc2oc(=O)cc(-c3cc4cccc(OC)c4o3)c2c1 | -24% | 45µM* | 4% | 1% | 36 | 8%
S=C1NC[C@H](Cc2ccccc2)N1CC1CCN(CCCC2CCCC2)CC1 | ? | / | -28% | ? | -67* | -15%
Nc1cc2c(cc1Cl)-c1ccc([N+](=O)[O-])cc1C2=NO | 8.2µM* | / | 7% | 7.3µM* | 3 | ?
COc1ccc2c(c1)c(C(O)CN1CCN(Cc3ccc4c(c3)OCO4)CC1)c(C)n2C (stereo not drawn) | ? | 11% | -41% | 23µM* | -15 | ?
Cc1c(CCOC(=O)CC23CC4CC(CC(C4)C2)C3)sc[n+]1Cc1ccccc1 | 2.1µM* | 2% | -22% | 1.8µM* | ? | -1%
Cc1cc(C(=O)Nc2ccc(N3CCOCC3)cc2)c2ccccc2n1 | 4% | 6% | 3% | -16% | 7 | 15%
CC1=C(C(=O)N(C(C)C)C(C)C)CC(CC(=O)NCCN2CCOCC2)C(=O)N1Cc1ccc(F)cc1 (stereo not drawn) | 0% | / | -34% | 12% | -2 | -17%
O=C(NCC(c1ccc(F)cc1)N1CCOCC1)c1ccc(-c2ccccc2)cc1 (stereo not drawn) | 16µM* | 0% | -26% | ? | -11 | 2%
O=C(/C=C/c1ccccn1)c1cc(Br)ccc1O | 23µM* | 5% | -5% | 23µM* | ? | -3%
C[C@H]1CCCCO[C@H](CN(C)CC2CCCCC2)[C@@H](C)CN([C@@H](C)CO)C(=O)c2cc(NS(=O)(=O)c3ccccc3)ccc2O1 | ? | / | -62% | -4% | ? | 15%
CCCCn1c(N)c(N(Cc2ccccc2OC)C(=O)COc2ccc(F)cc2Cl)c(=O)[nH]c1=O | 1% | 1%[56.1 µM] | -25% | 0% | -10 | -13%
O=C(Nc1ccccc1)N1CCC2(CC1)CCN(C(=O)c1cnccn1)CC2 | 9% | / | / | -13% | / | /
COc1cc(NC(=O)c2nccn2C)cc(C(=O)Nc2cccc(C(F)(F)F)c2)c1 | ? | 4% | -26% | 6.5µM* | 61 | 1%
CC(=O)C1=C(C)NC(SCC(=O)c2ccc(C)cc2)=C(C#N)C1c1ccco1 (stereo not drawn) | / | -2% | / | / | / | /
O=C(c1ccc([N+](=O)[O-])cc1)N1CCSC1c1ccc(Cl)cc1 (stereo not drawn) | 0% | 11% | -4% | -22% | 3 | 5%
Cc1c(C(=O)OCCOc2ccccc2)[nH]c2c1C(=O)CC(c1ccccc1)C2 (stereo not drawn) | 0.23µM* | 0% | -12% | 0.15µM* | / | ?
Cc1ccccc1N=C/C=C1\N(C)c2ccccc2C1(C)C | 18µM* | 11% | -17% | 8.2µM* | -11 | 0%
O=C(Nc1ccc(N2CCOCC2)cc1)c1ccc(Br)o1 | -11% | / | -16% | -23% | ? | 12%
COc1ccccc1CNC(=O)COc1ccc(S(=O)(=O)N2CCOCC2)cc1C | -6% | 3%[0.0935 µM] | -43% | ? | -2 | 7%

Screening data: PubChem BioAssay, National Center for Advancing Translational Sciences (NCATS)
